This passage reports inhibition results from PubChem BioAssay AID651650 (Sanford-Burnham Center for Chemical Genomics, 2012).

The target in this assay is Neuropilin-1 (Homo sapiens) (UniProt O14786). In words: NRP-1 b1b2 CendR peptide binding inhibitors, dose response, biochemical, FP and AlphaScreen panel (AID 651650). Particulars: NRP-1 b1b2 / RPARPAR peptide binding, FP or AlphaScreen; run 1, at 100 µM (top of the series).
Chain of Neuropilin-1 (Homo sapiens) (O14786 whole entry, looked up): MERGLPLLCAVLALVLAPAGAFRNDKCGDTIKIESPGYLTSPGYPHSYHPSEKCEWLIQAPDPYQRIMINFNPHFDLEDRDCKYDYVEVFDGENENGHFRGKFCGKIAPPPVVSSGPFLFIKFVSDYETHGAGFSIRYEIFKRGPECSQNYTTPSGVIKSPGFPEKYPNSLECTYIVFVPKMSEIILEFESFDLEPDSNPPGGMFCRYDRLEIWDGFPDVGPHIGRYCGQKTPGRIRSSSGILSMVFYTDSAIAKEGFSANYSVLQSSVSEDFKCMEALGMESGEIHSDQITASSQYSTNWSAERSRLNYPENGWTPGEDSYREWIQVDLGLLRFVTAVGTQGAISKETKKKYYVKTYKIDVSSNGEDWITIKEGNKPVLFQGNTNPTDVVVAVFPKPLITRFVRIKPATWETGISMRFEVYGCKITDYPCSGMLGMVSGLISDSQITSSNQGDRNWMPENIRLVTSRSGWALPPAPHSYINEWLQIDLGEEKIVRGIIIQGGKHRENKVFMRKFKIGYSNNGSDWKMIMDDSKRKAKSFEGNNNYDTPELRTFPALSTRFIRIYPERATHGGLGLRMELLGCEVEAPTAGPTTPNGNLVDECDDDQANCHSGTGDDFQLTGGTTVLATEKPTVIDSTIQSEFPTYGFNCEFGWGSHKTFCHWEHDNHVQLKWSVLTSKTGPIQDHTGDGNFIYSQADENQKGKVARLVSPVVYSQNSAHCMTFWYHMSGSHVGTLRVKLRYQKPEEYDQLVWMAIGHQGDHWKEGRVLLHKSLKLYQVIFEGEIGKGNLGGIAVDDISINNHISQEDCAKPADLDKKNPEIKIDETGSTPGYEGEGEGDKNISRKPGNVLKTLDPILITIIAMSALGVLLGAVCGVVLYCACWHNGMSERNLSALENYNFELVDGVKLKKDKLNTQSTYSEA
With `CCOC(=O)C1(O)CC(C)=NN1C(=O)c1cccc(Br)c1` (stereo not drawn), the inhibition was found to be 35.1%.

For `C=C1CCN([C@@H](CC(C)C)C(=O)NCCC(C)C)S(=O)(=O)c2ccccc21`, the inhibition was found to be 35.9%.

Consider `COc1cccc(-c2ccc3c(c2)N(Cc2ccccc2OC)C(=O)C(C)S3)c1` (stereo not drawn), for which the inhibition is -18.6%.

As to `O=C(O)CCSc1nnc(COc2cccc3cccnc23)n1-c1ccccc1`, the inhibition stood at 52.3%.

For the compound `Cc1ccc(C(=O)N2CCN(C34CC5CC(CC(C5)C3)C4)CC2)o1`, the inhibition stood at 57.6%.

Regarding `COc1cc(Cn2nnc3ccccc32)cc(Br)c1O`, the inhibition is 37.3%.

For `COC/C=C/C1=CC2=CC(=O)C(C)(OC(=O)c3cnc4ccccc4n3)C(=O)C2=CN1Cc1ccc(OC)cc1` (stereo not drawn), the inhibition was determined as 66.7%.

On to `COc1ccncc1-c1csc(C(O)c2ccccc2)n1` (stereo not drawn), for which the inhibition turned out to be 3.78%.

As to `O=[N+]([O-])c1ccc(Nc2nc(NC3CCCCC3)nc(N3CCCC3)n2)cc1`, the inhibition turned out to be 25.6%.

Turning to `CC(C)COC(=O)C1C2C=CC3(CN(C(C)c4ccc(Br)cc4)C(=O)C13)O2` (stereo not drawn), the inhibition was found to be 60.2%.

Regarding `COc1ccc(/C=N/NC(=O)c2ccccc2Cl)cc1CSc1nc2ccccc2s1`, the inhibition worked out at 28.7%.

As to `C#CCOc1nc(C)cc(C)c1S(=O)(=O)c1ccccc1C`, the inhibition amounted to 25.9%.

`O=C(NCCCN1CCCCCC1)c1ccc(CS(=O)(=O)Cc2ccccc2F)o1`: the inhibition is 40.3%.

`CCOC(=O)c1ccc(NC(=O)CN2CCc3ccccc3C2)cc1`: the inhibition was found to be 1.94%.

On to `CCCCOC(=O)c1ccc(NS(=O)(=O)c2cc(-c3nnnn3CC)ccc2OC)cc1`, for which the inhibition was determined as 44.5%.

In the case of `CCCN(C(=O)Cn1c(C(F)(F)F)nc2ccccc21)C1CCS(=O)(=O)C1` (stereo not drawn), the inhibition was 60.7%.

`CCOC(=O)C[C@H]1c2cc(C(F)(F)F)ccc2S(=O)(=O)N1Cc1ccccc1`: the inhibition was 59.5%.

For `COc1ccc(NC(=O)C(C)Sc2ccccc2)cc1` (stereo not drawn), the inhibition came out at 13.5%.

With `CCN(c1ccccc1)S(=O)(=O)c1ccc(C(=O)N(CCCN(C)C)c2nc3cc4c(cc3s2)OCO4)cc1`, the inhibition is 72.6%.

Take `CC(/C=C/c1ccccc1)=N\NC(=O)CCc1ccccc1`: the inhibition was determined as 19.2%.

On to `CC(C)C1=C2CCCCC2NC(=O)N1` (stereo not drawn), for which the inhibition came out at 32.2%.

`Cc1occc1C(=O)N1N=C(C2CC2)CC1(O)C(F)(F)F` (stereo not drawn): the inhibition amounted to 35.3%.

On to `CC(OC(=O)c1ccco1)C(=O)Nc1nc(-c2ccccc2)cs1` (stereo not drawn), for which the inhibition is -9.71%.

`CCc1ccccc1NC(=O)c1ccccc1N1C(=O)C2C3C=CC(C3)C2C1=O` (stereo not drawn): the inhibition came to 21.3%.

On to `CCCCN(c1ccccc1)S(=O)(=O)c1ccc2c(c1)CCN2C(=O)CCC(=O)O`, for which the inhibition amounted to 8.36%.

As for `CCC1CCCCN1C(=S)Nc1ccc(OC(F)F)cc1` (stereo not drawn), the inhibition worked out at 69.3%.

Consider `Cc1nc2c(OCCC3CCCCC3)cccn2c1N(C)C(=O)CCC1CCCC1`, for which the inhibition worked out at 23.2%.

For `COC(=O)Cc1ccc(NC(=S)NCCCO)cc1`, the inhibition was 49.7%.

As to `C#CCCOC(=O)N1C2=NC(C(=O)OC)=C(C(=O)OC)[C@@H]3N(C)c4ccccc4[C@]23C[C@H]1CO`, the inhibition was found to be 74.8%.

Consider `COC(=O)c1c(NC(=O)CN(c2ccccc2)S(C)(=O)=O)sc2c1CCCC2`, for which the inhibition was determined as 84%.

For `CCOc1ccc(-n2c(Cc3cc(=O)[nH]c(=O)[nH]3)nnc2SC(C)C)cc1`, the inhibition is 59.6%.

For the compound `NCCCC[C@H]1CN=C(N)N1CCC12CC3CC(CC(C3)C1)C2`, the inhibition came to 70.7%.

As for `CCOc1ccc(S(=O)(=O)NNC(=O)c2cc3ccccc3o2)cc1`, the inhibition was determined as 1.91%.

Take `Cc1ccc(Cl)c(NC(=O)CSc2cccc[n+]2[O-])c1Cl`: the inhibition was -8.97%.

Take `CCOC(=O)/C=C/COc1ccccc1[N+](=O)[O-]`: the inhibition came out at 29.2%.

For the compound `COc1ccc([C@H]2/C=C\CN(C(=O)C3CC3)[C@@H](C)C(=O)N2Cc2ccc(F)cc2)cc1`, the inhibition is 30.1%.

With `CC(=O)Nc1cc(F)c2c(c1F)Cc1cc(F)ccc1-2`, the inhibition was found to be 64%.

On to `CCNS(=O)(=O)c1ccc(CCC(=O)O)cc1`, for which the inhibition came to 23.4%.
